# Measured values reported in PubChem BioAssay (EPA / NIEHS).
# Results filed as inconclusive are left out. Active and inactive are the calls of the source. Rule for the calls, unless noted: active = hit-call score of the fitted dose curve at least 0.9, where 1 is the maximum; inactive = score below 0.9.
# Key:
# [1] = biological target: Retinoic acid receptor RXR-alpha (Homo sapiens) (UniProt P19793); test: ATG_RXRa_TRANS: Attagene TRANS-FACTORIAL HepG2 Assay for human Retinoid X Receptor alpha (RXRa) (AID 2283012; active = hit-call score of the fitted dose curve at least 0.9, where 1 is the maximum)
# How it was run: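 TRANS format reporting activity of exogenous RXRa-Gal4 chimera in transiently transfected HepG2, 24 h exposure. Reporter transcripts quantified by RT-PCR with capillary electrophoresis, with gain of signal scored relative to DMSO.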
# [2] = biological target: human Retinoid X Receptor beta (RXRb), RXRB (gene 6257) (UniProt P28702); test: ATG_RXRb_TRANS: Attagene TRANS-FACTORIAL HepG2 Assay for human Retinoid X Receptor beta (RXRb) (AID 2283013; active = hit-call score of the fitted dose curve at least 0.9, where 1 is the maximum)
# How it was run: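 Readout is reporter transcript induction after 24 h dosing. It is measured by RT-PCR of total RNA followed by fluorescent capillary electrophoresis. HepG2 liver cells carry transfected multiple reporter units driven by an exogenous RXRb-Gal4 fusion; activity is relative to DMSO.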
# [3] = biological target: human Thyroid Receptor alpha (THRa1), THRA (gene 7067) (UniProt P10827); test: ATG_THRa1_TRANS: Attagene TRANS-FACTORIAL HepG2 Assay for human Thyroid Receptor alpha (THRa1) (AID 2283014; active = hit-call score of the fitted dose curve at least 0.9, where 1 is the maximum)
# How it was run: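 HepG2 cells transiently transfected with chimeric NR-Gal4 and GAL4-UAS reporter units, dosed 24 h. Reporter mRNA quantified by RT-PCR, fluorescent labeling, HpaI digestion and capillary electrophoresis; gain-of-signal fit versus DMSO.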
# [4] = read-out: E-selectin (Homo sapiens) (UniProt P16581); test: BSK_3C_Eselectin: BioMAP Diversity Plus: 3C Assay for Eselectin Biomarker Activity (AID 2283015); conditions: primary human endothelial cells (HUVEC); actives raise or lower the signal;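 for outcome: cell surface E-selectin protein quantified by ELISA 24 h after dosing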
# How it was run: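 Primary human umbilical vein endothelial cells (3C system), read 24 h after compound addition; E-selectin measured by ELISA. Bidirectional curve fitting against DMSO baseline; cytotoxicity by parallel SRB total-protein staining.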
# [5] = read-out: Interleukin-1 alpha (IL1a), IL1A (gene 3552); test: BSK_BE3C_IL1a: BioMAP Diversity Plus: BE3C Assay for Interleukin-1 alpha (IL1a) Biomarker Activity (AID 2283016); conditions: primary human bronchial epithelial cells; actives raise or lower the signal
# How it was run: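 IL-1a measured by ELISA after 24 h treatment of human primary bronchial epithelial cells, with gain or loss of signal fitted versus DMSO. Parallel cultures stained with SRB gauge overt cytotoxicity.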
# [6] = read-out: Monocyte Chemoattractant Protein-1 (MCP1), CCL2 (gene 6347); test: BSK_3C_MCP1: BioMAP Diversity Plus: 3C Assay for Monocyte Chemoattractant Protein-1 (MCP1) Biomarker Activity (AID 2283017); conditions: primary human endothelial cells (HUVEC); actives raise or lower the signal
# How it was run: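 Human umbilical vein endothelial cells (3C system) exposed to chemicals for 24 h; MCP-1 quantified by ELISA against the DMSO baseline with bidirectional fitting, and parallel SRB staining used to assess cytotoxicity.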
# [7] = read-out: Monocyte Chemoattractant Protein-1 (MCP1), CCL2 (gene 6347); test: BSK_4H_MCP1: BioMAP Diversity Plus: 4H Assay for Monocyte Chemoattractant Protein-1 (MCP1) Biomarker Activity (AID 2283018); conditions: primary human endothelial cells (HUVEC); actives raise or lower the signal
# How it was run: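 ELISA of MCP-1 (CCL2) 24 h after chemical dosing of HUVEC in the BioMAP 4H system. Gain or loss versus DMSO fitted; parallel SRB staining (560 nm) tracked overt cytotoxicity.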
# [8] = read-out: Human Leukocyte Antigen - DR isotype (HLADR), HLA-DRA (gene 3122); test: BSK_3C_HLADR: BioMAP Diversity Plus: 3C Assay for Human Leukocyte Antigen - DR isotype (HLADR) Biomarker Activity (AID 2283019); conditions: primary human endothelial cells (HUVEC); actives raise or lower the signal;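 for outcome: ELISA of cell-surface HLA-DR on HUVEC 24 h after dosing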
# How it was run: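 HUVEC monoculture, HLA-DR measured by ELISA 24 h after chemical dosing. Fitted bidirectionally against DMSO baseline; parallel SRB staining assessed cytotoxicity, with 3C proliferation read by SRB at 48 h.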
# [9] = read-out: Interleukin-8 (IL8), CXCL8 (gene 3576); test: BSK_3C_IL8: BioMAP Diversity Plus: 3C Assay for Interleukin-8 (IL8) Biomarker Activity (AID 2283020); conditions: primary human endothelial cells (HUVEC); actives raise or lower the signal
# How it was run: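 IL-8 was measured by ELISA in HUVEC cultures 24 h after chemical dosing, with gain or loss of signal fitted relative to DMSO. Parallel SRB total-protein staining tracked overt cytotoxicity.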
# [10] = read-out: Monokine induced gamma interferon (MIG), CXCL9 (gene 4283); test: BSK_3C_MIG: BioMAP Diversity Plus: 3C Assay for Monokine induced gamma interferon (MIG) Biomarker Activity (AID 2283021); conditions: primary human endothelial cells (HUVEC); actives raise or lower the signal
# How it was run: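 ELISA measurement of MIG in human umbilical vein endothelial cells 24 h after treatment. Cytotoxicity tracked by SRB staining in parallel cultures; gain or loss of signal fitted relative to DMSO.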
# Chain of E-selectin (Homo sapiens) (P16581 whole entry, looked up): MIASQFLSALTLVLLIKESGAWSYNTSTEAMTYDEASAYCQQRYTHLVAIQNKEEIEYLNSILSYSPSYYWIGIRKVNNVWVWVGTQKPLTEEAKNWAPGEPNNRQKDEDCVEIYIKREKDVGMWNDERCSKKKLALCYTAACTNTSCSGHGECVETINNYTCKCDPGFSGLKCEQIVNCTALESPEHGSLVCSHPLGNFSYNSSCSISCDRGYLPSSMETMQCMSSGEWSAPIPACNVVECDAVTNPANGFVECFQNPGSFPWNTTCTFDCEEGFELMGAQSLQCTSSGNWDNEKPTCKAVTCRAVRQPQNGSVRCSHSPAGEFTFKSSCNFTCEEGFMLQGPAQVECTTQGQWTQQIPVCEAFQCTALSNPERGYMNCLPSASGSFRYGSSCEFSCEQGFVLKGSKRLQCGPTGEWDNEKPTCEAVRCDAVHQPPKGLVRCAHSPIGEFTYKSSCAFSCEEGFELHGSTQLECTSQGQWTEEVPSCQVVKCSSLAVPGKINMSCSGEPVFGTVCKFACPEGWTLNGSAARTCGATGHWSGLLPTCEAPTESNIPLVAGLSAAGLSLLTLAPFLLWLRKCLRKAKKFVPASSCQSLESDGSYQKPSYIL
# Chain of Retinoic acid receptor RXR-alpha (Homo sapiens) (P19793 whole entry, looked up, the tested form may be a part): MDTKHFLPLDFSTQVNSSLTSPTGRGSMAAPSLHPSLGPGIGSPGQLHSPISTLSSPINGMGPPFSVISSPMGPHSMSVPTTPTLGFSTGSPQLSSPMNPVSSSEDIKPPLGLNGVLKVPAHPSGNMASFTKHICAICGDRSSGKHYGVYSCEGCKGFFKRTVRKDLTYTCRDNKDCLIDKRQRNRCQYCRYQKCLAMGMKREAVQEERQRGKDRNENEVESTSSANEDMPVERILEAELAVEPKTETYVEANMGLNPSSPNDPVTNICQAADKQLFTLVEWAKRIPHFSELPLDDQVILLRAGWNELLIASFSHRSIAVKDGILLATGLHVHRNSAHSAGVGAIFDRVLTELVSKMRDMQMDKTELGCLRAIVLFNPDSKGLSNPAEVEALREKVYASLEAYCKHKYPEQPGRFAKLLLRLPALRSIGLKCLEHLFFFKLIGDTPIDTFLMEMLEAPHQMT
# Chain of human Thyroid Receptor alpha (THRa1), THRA (gene 7067) (P10827 whole entry, looked up, the tested form may be a part): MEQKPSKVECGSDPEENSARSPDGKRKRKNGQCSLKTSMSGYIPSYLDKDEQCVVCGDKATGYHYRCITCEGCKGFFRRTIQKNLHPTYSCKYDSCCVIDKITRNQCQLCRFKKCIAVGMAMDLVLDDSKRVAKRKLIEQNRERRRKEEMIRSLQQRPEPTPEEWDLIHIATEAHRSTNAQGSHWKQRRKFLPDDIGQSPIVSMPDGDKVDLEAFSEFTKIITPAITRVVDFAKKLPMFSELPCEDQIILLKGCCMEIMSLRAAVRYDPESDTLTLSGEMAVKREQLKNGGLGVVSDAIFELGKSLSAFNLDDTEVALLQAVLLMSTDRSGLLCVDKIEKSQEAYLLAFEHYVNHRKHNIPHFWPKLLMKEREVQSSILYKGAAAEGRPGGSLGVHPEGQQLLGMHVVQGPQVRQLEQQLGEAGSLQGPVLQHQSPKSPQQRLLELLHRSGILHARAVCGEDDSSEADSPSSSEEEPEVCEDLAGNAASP
# Chain of human Retinoid X Receptor beta (RXRb), RXRB (gene 6257) (P28702 whole entry, looked up, the tested form may be a part): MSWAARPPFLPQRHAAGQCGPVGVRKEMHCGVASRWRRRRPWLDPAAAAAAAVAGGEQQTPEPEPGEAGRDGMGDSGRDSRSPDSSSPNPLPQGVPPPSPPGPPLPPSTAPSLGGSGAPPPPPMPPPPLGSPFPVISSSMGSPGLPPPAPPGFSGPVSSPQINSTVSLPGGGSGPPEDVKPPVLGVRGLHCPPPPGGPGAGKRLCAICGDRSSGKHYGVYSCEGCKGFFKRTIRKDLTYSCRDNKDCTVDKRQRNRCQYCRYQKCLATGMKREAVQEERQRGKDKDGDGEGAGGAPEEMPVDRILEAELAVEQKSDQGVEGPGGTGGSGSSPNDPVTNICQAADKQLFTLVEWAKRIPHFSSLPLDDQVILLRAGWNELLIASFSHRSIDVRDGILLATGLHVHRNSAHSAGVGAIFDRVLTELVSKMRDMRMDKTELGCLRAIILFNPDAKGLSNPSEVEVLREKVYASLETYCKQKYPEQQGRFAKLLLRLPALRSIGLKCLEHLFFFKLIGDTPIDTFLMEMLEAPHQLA
Structure (SMILES),outcome [1],AC50 [2],outcome [3],outcome [4],outcome [5],outcome [6],outcome [7],outcome [8],outcome [9],outcome [10],outcome [2],AC50 [1],AC50 [4],AC50 [8],AC50 [6],AC50 [7],AC50 [9]
CCCCCCC(=O)OCC,inactive,32.5 µM (active),inactive,inactive,inactive,inactive,inactive,inactive,inactive,inactive,–,–,–,–,–,–,–
Nc1ccc2c(c1)C(=O)c1ccccc1C2=O,inactive,–,inactive,inactive,inactive,inactive,inactive,inactive,inactive,inactive,inactive,–,–,–,–,–,–
CC(=O)Oc1ccccc1C(=O)O,–,8.23 µM (active),–,inactive,inactive,inactive,inactive,inactive,inactive,inactive,–,127 µM (active),–,–,–,–,–
CCNc1cccc(C)c1,inactive,–,inactive,inactive,inactive,inactive,inactive,inactive,inactive,inactive,inactive,–,–,–,–,–,–
CCCCCC(=O)O,inactive,–,–,inactive,inactive,inactive,inactive,inactive,inactive,inactive,inactive,–,–,–,–,–,–
Cc1cccc([N+](=O)[O-])c1C,inactive,53.4 µM (active),inactive,inactive,inactive,inactive,inactive,inactive,inactive,inactive,–,–,–,–,–,–,–
Cc1cccc(C)c1O,inactive,–,inactive,inactive,inactive,inactive,inactive,inactive,inactive,inactive,inactive,–,–,–,–,–,–
Nc1ccccc1N,inactive,–,inactive,–,inactive,inactive,inactive,–,inactive,inactive,inactive,–,17.2 µM (active),20 µM (active),–,–,–
Oc1ccc2c(c1)OC[C@@H](N1CCC(O)(c3ccc(F)cc3)CC1)[C@H]2O,inactive,–,–,inactive,inactive,inactive,inactive,inactive,inactive,inactive,inactive,–,–,–,–,–,–
Nc1ccc(S(=O)(=O)c2ccc(N)cc2)cc1,inactive,–,–,inactive,inactive,inactive,inactive,inactive,inactive,inactive,–,–,–,–,–,–,–
Cc1nc(C)nc(N2C[C@@H](C)N(c3ccnc([C@@H](C)O)n3)[C@@H](C)C2)n1,inactive,–,–,inactive,inactive,inactive,inactive,inactive,inactive,inactive,–,–,–,–,–,–,–
CCCCc1ccc2c(n1)[C@@H](c1ccc(OC)cc1C[C@H](C)C(=O)O)[C@H](C(=O)O)[C@H]2c1ccc2c(c1)OCO2,inactive,–,–,inactive,inactive,inactive,inactive,inactive,inactive,inactive,–,–,–,–,–,–,–
NCC1(Cc2noc(=O)[nH]2)CCCCC1,inactive,–,–,inactive,inactive,inactive,inactive,inactive,inactive,inactive,–,–,–,–,–,–,–
CC=Cc1ccc(O)c(OC)c1,inactive,–,–,inactive,inactive,inactive,inactive,inactive,inactive,inactive,–,–,–,–,–,–,–
CC1=C(/C=C/C(C)=C/C=C/C(C)=C/CO)C(C)(C)CCC1,–,0.474 µM (active),–,–,inactive,inactive,inactive,–,inactive,inactive,–,1.87 µM (active),19.3 µM (active),25.3 µM (active),–,–,–
Cc1ccc(C)c(C)c1,inactive,–,–,inactive,inactive,inactive,inactive,inactive,inactive,inactive,–,–,–,–,–,–,–
CCc1c(C(=O)NN2CCCCC2)nn(-c2ccc(Cl)cc2Cl)c1-c1ccc(Br)cc1,inactive,–,–,inactive,inactive,–,–,–,–,inactive,–,–,–,10.4 µM (active),7.54 µM (active),5.41 µM (active),7.69 µM (active)
CCCCOC(=O)CCCCCCCCC(=O)OCCCC,inactive,–,–,inactive,inactive,inactive,inactive,inactive,inactive,inactive,inactive,–,–,–,–,–,–
COc1cc(S(=O)(=O)O)c(C)cc1N=Nc1c(O)ccc2cc(S(=O)(=O)O)ccc12,inactive,–,–,inactive,inactive,inactive,inactive,inactive,inactive,inactive,–,–,–,–,–,–,–
COc1ccc2c(c1)c(CC(=O)O)c(C)n2C(=O)c1ccc(Cl)cc1,inactive,–,–,inactive,inactive,inactive,inactive,inactive,inactive,inactive,–,–,–,–,–,–,–
CC(C)(C)c1cc(O)c(C(C)(C)C)cc1O,–,59.4 µM (active),–,inactive,inactive,inactive,–,–,inactive,inactive,–,60.2 µM (active),–,9 µM (active),–,2.88 µM (active),–
